# Results as given in PubChem BioAssay.
# For part of these data: Measured potencies and affinities stand elsewhere. Activity calls are given as the source filed them. Rule as the data show it, unless noted: active = inhibition above about 80%; inactive = the rest.
# Key:
# [1] = blockers of polyQ-driven CASP3 activation – cell-based (AID 1583); conditions: polyglutamine-induced caspase-3 activation, cell assay; stronger effect = higher value;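 tested at 10 µM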
# [2] = yeast 75Q aggregation reduction – 75Q-TubU reporter (AID 1593); conditions: Yeast 75Q polyglutamine aggregation reporter
# [3] = restoration of touch response, mutant HTT neurons – whole organism, C. elegans mechanosensory neurons, N-terminal huntingtin (AID 1599); conditions: C. elegans polyQ-huntingtin mechanosensory neurons, stronger effect = higher value
# [4] = blockers of cytochrome c efflux from mitochondria – biochemical, purified mitochondria (AID 1603); conditions: stronger effect = lower value;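 also: mouse liver mitochondria challenged with calcium chloride; signal normalized to the plate average as 100%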
# [5] = polyglutamine aggregate formation blockers (AID 1604); conditions: polyglutamine-induced protein aggregation inhibition assay; stronger effect = higher value; tested at 2.5 µM
# [6] = compounds altering viability of human ES cells (AID 493140; call rule not given here;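 also: cells exposed to compounds for four days before counting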); conditions: human embryonic stem cell survival screen; stronger effect = higher value
# [7] = growth inhibition, single agent or in combination, cell-based, chromothripsis tumors, cisplatin or BGB combos (AID 1671449); conditions: LFS_MB_P medulloblastoma cells;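 also: cells exposed for 96 hours; 0% = vehicle DMSO and 100% = killing by high DMSO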
# [8] = growth inhibition, single agent and combos, cell-based, chromothripsis tumors, cisplatin or BGB combos (AID 1671450); conditions: HDN33 neuroblastoma cells, stronger effect = higher value;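 also: cells exposed to compound for four days; 0% = vehicle DMSO and 100% = cell killing by high DMSO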
# [9] = growth inhibition, single agents and combos, LFS_MB_1R, cell-based, cisplatin or BGB combos, synergistic combos for chromothripsis tumors (AID 1671452); conditions: LFS_MB_1R medulloblastoma cells, stronger effect = higher value;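 also: cells exposed for 96 hours before readout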
# [10] = growth inhibition, single agents and combos, HTB85, cell-based, BGB or cisplatin IC20 combos, synergistic combos for chromothripsis tumors (AID 1671453); conditions: HTB85 osteosarcoma cells, drug combinations, stronger effect = higher value;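 also: cells exposed for 96 hours before readout; 0% = vehicle DMSO and 100% = high DMSO killing control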
# [11] = growth inhibition, single agents and combos, CRL2098, cell-based, BGB or cisplatin IC20 combos, synergistic combos for chromothripsis tumors (AID 1671454); conditions: CRL2098 osteosarcoma cells, drug combinations, stronger effect = higher value;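 also: cells exposed for 96 h before readout; 0% = vehicle DMSO and 100% = killing by high DMSO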
# [12] = growth inhibition, single agents and combos, HD-MB03, cell-based, BGB or cisplatin IC20 combos, synergistic combos for chromothripsis tumors (AID 1671455; in the data active = inhibition above about 83%;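 also: 0% = vehicle DMSO and 100% = high DMSO as cytotoxic control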); conditions: HD-MB03 medulloblastoma cells, stronger effect = higher value
# [13] = growth inhibition, single agents and combos, UWB1.289, cell-based, BGB or cisplatin combos, synergistic combos for chromothripsis tumors (AID 1671456); conditions: UWB1.289 ovarian carcinoma cells, stronger effect = higher value;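 also: cells exposed to compound for four days; 0% = vehicle DMSO and 100% = killing by high DMSO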
# [14] = growth inhibition, single agents and combos, LFS_MB_2R, cell-based, cisplatin combos, synergistic combos for chromothripsis tumors (AID 1671457); conditions: LFS_MB_2R medulloblastoma cells, stronger effect = higher value;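 also: cells exposed to compound for four days before readout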
# [15] = growth inhibition, MDA-MB-436, cell-based, BGB or cisplatin combos, synergistic combos for chromothripsis tumors (AID 1671458; call rule not given here;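 also: cells exposed for 96 hours; 0% = vehicle DMSO and 100% = killing by high DMSO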); conditions: MDA-MB-436 breast carcinoma growth inhibition, drug combinations, stronger effect = higher value
# [16] = UWB1.289_BRCA1 ovarian cancer growth, cell-based, BGB or cisplatin combinations (AID 1671459); conditions: UWB1.289 BRCA1 ovarian carcinoma, drug combinations, stronger effect = higher value
# [17] = drug combination toxicity in non-malignant astrocytes – cell-based, BGB or cisplatin IC20 combos, cytotoxicity control for chromothriptic childhood tumor combination screen (AID 1671460); conditions: Human astrocytes, viability inhibition, drug combinations, at 0.5 µM, stronger effect = higher value;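 also: cells exposed to compounds for 96 hours before viability readout; 0% = vehicle and 100% = killing control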
# [18] = BT084 cell growth, single and combined drugs, ICGC_MB145, cisplatin and BGB IC40 combos (AID 1671461); conditions: BT084 medulloblastoma cells, drug combinations, stronger effect = higher value;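 also: cells exposed to drugs for 96 hours; 0% = vehicle DMSO and 100% = high DMSO full killing control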
# [19] = RCMB18 cell growth, single agent and combined, cisplatin and BGB IC40 combos (AID 1671462); conditions: RCMB18 medulloblastoma cells, stronger effect = higher value;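 also: cells exposed to compound for four days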
# [20] = CRL1545 cell growth, single agent and combined, cisplatin and BGB IC20 combos (AID 1671464); conditions: CRL1545 osteosarcoma cells, stronger effect = higher value;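 also: cells exposed to compound for 96 hours before readout; 0% = vehicle DMSO and 100% = high DMSO killing control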
# [21] = measured here: combination with BGB IC40, at 0.05 µM
# [22] = measured here: with BGB IC20 combination, at 0.5 µM
# [23] = measured here: with cisplatin IC20 combination, at 0.5 µM
# [24] = measured here: combination with cisplatin, at 0.5 µM
# [25] = measured here: combination with cisplatin, at 5 µM
compound,measurement,setting,value
CC(C)(S)C(N)C(=O)O (stereo unspecified),inhibition,[1],22.3%
same,score,[2],1.79
same,rescue above control,[3],-1.67
same,cytochrome c release ratio,[4],0.98
same,inhibition of aggregation,[5],94.4%
CC(C)(C)NC(=O)[C@@H]1C[C@@H]2CCCC[C@@H]2CN1C[C@@H](O)[C@H](Cc1ccccc1)NC(=O)[C@H](CC(N)=O)NC(=O)c1ccc2ccccc2n1,survival,[6],25.4 (inactive)
NC(=O)c1ncn(C2OC(CO)C(O)C2O)n1 (stereo unspecified),inhibition,"[7]; at 0.5 µM, stronger effect = higher value",-16.1% (inactive)
same,inhibition,"[7]; measured here: combination with BGB IC20, at 0.005 µM",-16.5%
same,inhibition,"[7]; measured here: combination with BGB IC40, at 0.005 µM",25.4%
same,inhibition,[7]; [21],-2.38%
same,inhibition,"[7]; measured here: combination with cisplatin, at 0.5 µM, stronger effect = higher value",-6.01%
same,inhibition,"[7]; measured here: combination with cisplatin, at 5 µM, stronger effect = higher value",-20.9%
same,inhibition,"[8]; BGB combo, at 5 µM",31.2%
same,inhibition,[8]; at 0.5 µM,2.73% (inactive)
same,inhibition,"[8]; cisplatin combo, at 5 µM",-8.56%
same,inhibition,[8]; [22],6.96%
same,inhibition,[8]; [23],2.48%
same,inhibition,"[8]; single agent, at 5 µM",14%
same,inhibition,[9]; at 0.5 µM,-9.72% (inactive)
same,inhibition,[9]; [21],-31.9%
same,inhibition,[9]; [24],21.6%
same,inhibition,[9]; [25],-1.97%
same,inhibition,[10]; at 0.5 µM,4.41% (inactive)
same,inhibition,"[10]; measured here: with BGB IC20, at 0.5 µM",-12.9%
same,inhibition,"[10]; measured here: with BGB IC20, at 5 µM",10.8%
same,inhibition,"[10]; measured here: with cisplatin IC20, at 0.5 µM",14.3%
same,inhibition,"[10]; measured here: with cisplatin IC20, at 5 µM",0.254%
same,inhibition,"[10]; single agent, at 5 µM",2.26%
same,inhibition,[11]; at 0.5 µM,-9.01% (inactive)
same,inhibition,"[11]; measured here: combination with BGB at IC20, at 0.5 µM",-25.7%
same,inhibition,"[11]; measured here: combination with cisplatin at IC20, at 0.5 µM",-6.71%
same,inhibition,[12]; at 0.5 µM,-4.13% (inactive)
same,inhibition,"[12]; measured here: combo with BGB at IC20, at 0.5 µM",-1.27%
same,inhibition,"[12]; measured here: combo with cisplatin at IC20, at 0.5 µM",-10.7%
same,inhibition,[13]; at 0.5 µM,3.07% (inactive)
same,inhibition,"[13]; measured here: inhibition with BGB combination, at 0.05 µM",9.47%
same,inhibition,"[13]; measured here: inhibition with cisplatin combination, at 0.05 µM",-5.32%
same,inhibition,[14]; at 0.5 µM,1.38% (inactive)
same,inhibition,[14]; [24],-4.76%
same,inhibition,[14]; [25],3.14%
same,inhibition,[15]; at 0.5 µM,-5.54% (inactive)
same,inhibition,"[15]; measured here: BGB combination, at 0.5 µM",2.04%
same,inhibition,"[15]; measured here: BGB combination, at 5 µM",-7.02%
same,inhibition,"[15]; measured here: cisplatin combination, at 0.5 µM",-11.9%
same,inhibition,"[15]; measured here: cisplatin combination, at 5 µM",6.23%
same,inhibition,"[16]; BGB combination, concentration series, at 5 µM",5.54%
same,inhibition,[16]; at 0.5 µM,1.33% (inactive)
same,inhibition,"[16]; cisplatin combination, concentration series, at 5 µM",1.04%
same,inhibition,[17],-5.97% (inactive)
same,inhibition,[17]; measured here: combo with BGB IC20,-5.76%
same,inhibition,[17]; measured here: combo with cisplatin IC20,-5.35%
same,inhibition,[18]; at 0.5 µM,6.99% (inactive)
same,inhibition,"[18]; cisplatin combination, at 0.5 µM",12.1%
same,inhibition,"[18]; cisplatin combination, at 5 µM",-28.4%
same,inhibition,"[18]; measured here: BGB IC40 combination 0.05 uM, at 0.05 µM",25.7%
same,inhibition,"[18]; single agent, at 5 µM",8.51%
same,inhibition,[19]; at 0.5 µM,9.1% (inactive)
same,inhibition,"[19]; cisplatin combo, at 5 µM",13.6%
same,inhibition,"[19]; measured here: BGB IC40 combination, at 0.05 µM",7.76%
same,inhibition,[19]; [24],29.4%
same,inhibition,"[19]; single agent, at 5 µM",-9.79%
same,inhibition,[20]; at 0.5 µM,-15.9% (inactive)
same,inhibition,[20]; [22],-14.4%
same,inhibition,[20]; [23],-16.7%
same,inhibition,"[20]; single agent, at 0.05 µM",17.7%
same,inhibition,"[20]; single agent, at 5 µM",-14.1%
